NadD block: inhibitors of S. aureus NadD, primary screen, biochemical, colorimetric, uHTS; 360,000 tested, 0.78% active; AID 602399, 2012; inhibition, % at 20 µM; purified NadD enzyme, colorimetric absorbance read-out; Nicotinate-nucleotide adenylyltransferase NadD (Staphylococcus aureus N315); in the data active means inhibition above about 26%
DSG3 Ab inh: inhibitors of pemphigus antibody binding to DSG3, primary screen, biochemical, bead-based, flow cytometry, scFv-GFP; binding (percent of control), % at 10 µM; 310,000 tested, 0.48% active; AID 588358, 2011; DSG3-coupled beads, scFv-anti-DSG3-GFP binding; stronger effect = lower value;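 active means binding more than 3 SD below its plate's average and above zero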;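 further: hits lower antibody fragment binding to DSG3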
MsrA inhibitor: bovine MsrA enzyme inhibitors, primary screen, biochemical, absorbance, HTS | 360,000 tested, 0.75% active | purified bovine MsrA, absorbance read-out | inhibition, % at 15.5 µM; in the data active means inhibition above about 4.5%;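 further: 0% = vehicle wells with enzyme and 100% = reference inhibitor wells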
rCAG binder: binders of r(CAG) RNA repeats, primary screen, biochemical, fluorescence; 370,000 tested, 1.3% active; r(CAG) RNA repeat, TO-PRO-1 dye displacement fluorescence; inhibition, % at 3 µM; AID 651821, 2012;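 active means inhibition above the plate cutoff, the mean of all test compounds on that plate plus 3 SD, cut at about 35% in these data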;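 further: 0% = DMSO alone and 100% = 100 µM mitoxantrone as full dye displacement; higher means more dye released from RNA so lower well fluorescence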
MsrA act: bovine MsrA enzyme activators, primary screen, biochemical, absorbance, HTS; activation, % at 10.6 µM; purified bovine MsrA, absorbance read-out; Methionine sulfoxide reductase A (Bos taurus); 360,000 tested, 0.3% active; in the data active means activation above about 7.5%;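 further: 0% = vehicle and 100% = reference activator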
DAGLB inh: DAGLB lipase inhibitors, primary screen, biochemical, fluorescence, HTS; HEK293T DAGLB membrane lysate, EnzChek fluorogenic substrate; inhibition, % at 5.17 µM; 340,000 tested, 0.059% active; in the data active means inhibition above about 34%;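 further: 0% = enzyme with vehicle and 100% = wells lacking enzyme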
Target sequence (Q8NCG7 whole entry, looked up): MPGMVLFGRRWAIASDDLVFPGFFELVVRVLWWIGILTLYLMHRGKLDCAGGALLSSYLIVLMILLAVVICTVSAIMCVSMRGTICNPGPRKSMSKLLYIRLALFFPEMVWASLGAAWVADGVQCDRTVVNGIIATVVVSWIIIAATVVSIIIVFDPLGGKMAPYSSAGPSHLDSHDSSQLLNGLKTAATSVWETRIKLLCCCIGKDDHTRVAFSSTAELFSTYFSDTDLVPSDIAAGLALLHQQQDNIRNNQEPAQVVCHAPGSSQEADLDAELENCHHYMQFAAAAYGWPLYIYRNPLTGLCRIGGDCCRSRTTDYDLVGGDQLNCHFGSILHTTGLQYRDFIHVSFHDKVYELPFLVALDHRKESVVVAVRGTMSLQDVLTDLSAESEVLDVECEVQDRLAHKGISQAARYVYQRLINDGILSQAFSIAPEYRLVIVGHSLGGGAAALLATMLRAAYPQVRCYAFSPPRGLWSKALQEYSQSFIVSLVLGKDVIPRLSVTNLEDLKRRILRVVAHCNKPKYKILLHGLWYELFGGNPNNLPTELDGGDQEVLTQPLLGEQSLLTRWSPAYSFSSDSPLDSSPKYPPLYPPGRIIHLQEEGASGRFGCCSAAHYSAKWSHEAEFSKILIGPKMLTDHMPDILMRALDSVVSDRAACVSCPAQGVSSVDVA
NadD inh conf: inhibitors of S. aureus NadD, confirmation, biochemical, colorimetric, single concentration | shares compounds with NadD block | purified S. aureus NadD, colorimetric enzyme assay | inhibition, % at 20 µM | 2,000 tested, 13% active; in the data active means inhibition mostly above about 42%, no sharp cut-off; inactive means mostly below about 42%
Active calls of the source: *; ? = inconclusive; . = not tested or not shown. A selection: hits, their analogues and other compounds. The true share with any hit is near 3.2%.

SMILES	NadD block	DSG3 Ab inh	MsrA inhibitor	rCAG binder	MsrA act	DAGLB inh	NadD inh conf
COc1ccc(/C=N/Nc2ccc([N+](=O)[O-])cc2S(=O)(=O)N2CCN(C)CC2)cc1	-7	121	1	0	-1	-4	.
Cc1ccc(N2C(=O)C3N=NN(CC(=O)N4N=C(c5ccccc5)CC4c4ccccc4)C3C2=O)cc1 (stereo not drawn)	43*	92	1	9	-2	10	31
N#C/C(=C/c1cn(-c2ccccc2)nc1-c1cccc(OCc2ccccc2)c1)C(=O)NCCCn1ccnc1	41*	106	3	9	-3	-1	-2
O=C1CC(/C=C/c2ccc([N+](=O)[O-])cc2)=Nc2ccccc2N1	36*	93	0	19	-4	13	2
C[C@@H]1CN([C@@H](C)CO)C(=O)CCCn2nncc2CO[C@@H]1CN(C)C(=O)Nc1cccc(Oc2ccccn2)c1	5	105	0	1	-7	1	.
O=c1c2ccccc2c(/C=N/c2nnc(Cc3ccccc3)s2)c(O)n1-c1ccc(Cl)cn1	48*	94	1	12	-9	1	-3
O=S(=O)(c1ccc(NC(=S)N/N=C/c2c3ccccc3cc3ccccc23)cc1)N1CCOCC1	34*	104	4	21	-4	1	28
Cc1ccc(Cc2c(-c3ccc(F)cc3)nc3c(Cl)cc(C(F)(F)F)cn23)cc1	-2	.	0	28	-8	.	.
COc1ccc(CN2CCNC(=O)C2CC(=O)NCC2CCOCC2)c(F)c1 (stereo not drawn)	1	104	0	-1	-4	-3	.
Cc1ccc(C(=O)N2CCC2(C)C(=O)NC(C)C)cc1 (stereo not drawn)	0	.	1	2	-2	.	.
CCCOc1ccc(N2C(=O)CC(SC(=N)N3N=C(c4ccccc4)CC3c3ccccc3)C2=O)cc1 (stereo not drawn)	43*	92	1	8	-3	-9	3
COc1cc2c(C#N)c(N3CCc4ccccc4C3)nc(N)c2c(N)n1	42*	100	1	32	-12	-4	-3
COc1cc(C(=O)Nc2nc(-c3cc(C)ccc3C)c(C)s2)ccc1OCC(=O)Nc1ccc(F)cc1	33*	87	-1	4	-5	-3	18
Cc1ccc(C)c(S(=O)(=O)N2CCN(C(=O)/C=C/c3ccco3)CC2)c1	35*	104	0	15	-5	10	24
Cc1cccc(/C=C2/Sc3ccc(C(=O)NCCN4CCCC4)cc3NC2=O)c1	12	115	2	18	1	1	.
C[C@H]1CN([C@@H](C)CO)C(=O)c2cc(Br)cnc2O[C@H]1CN(C)Cc1ccccc1C(=O)O	3	104	0	0	-2	0	.
Cc1ccc(NC(=S)N(Cc2cccc(Br)c2)CC2CCC(C(=O)O)CC2)cc1 (stereo not drawn)	-1	98	0	24	-8	2	.
Cc1sc(NC(=O)CN2CCCC2)nc1-c1ccc2c(c1)CCN2C(=O)c1cccc(F)c1	16	104	1	6	-1	2	.
O=c1cc(CN2CCN(c3cccc(Cl)c3)CC2)c2cc(O)c(-c3ccccc3)cc2o1	39*	.	1	4	-1	1	4
COc1ccccc1Cc1c(-c2ccco2)nc2c(C)cc(Br)cn12	25	.	.	.	-16	.	.
Cc1cc(C)n(-c2cc(N3CCN(S(=O)(=O)c4ccc(C)c(C)c4)CC3)ccc2[N+](=O)[O-])n1	14	95	0	-2	-1	-2	.
O=C(Nc1ccc(N2CCCC2)cc1)c1ccc(Br)cc1	29*	94	0	6	-5	9	-2
Cc1ccc(CN2CCCCC(NC(=O)c3ccc4ccccc4c3)C2=O)cc1 (stereo not drawn)	.	.	.	4	.	.	.
Nc1nonc1-c1nc2ccccc2n1CC(=O)N/N=C\c1ccc(-c2ccc(Cl)cc2)o1	42*	69	1	3	-11	-4	9
NC(Cc1ccc(C(F)(F)F)cc1)c1csc(NC(=O)Nc2ccccc2Oc2ccccc2)n1 (stereo not drawn)	34*	.	-3	14	-1	.	9
SMILES	NadD block	DSG3 Ab inh	MsrA inhibitor	rCAG binder	MsrA act	DAGLB inh	NadD inh conf
O=C(CSc1nnc2c3ccccc3c3ccccc3c2n1)Nc1ccccc1F	42*	94	2	10	-7	6	3
Cc1ccc(-n2c(SCC(=O)Nc3ccccc3-c3ccccc3)nnc2-c2cnccn2)cc1	.	.	.	6	.	.	.
O=C(Nc1cc([N+](=O)[O-])ccc1O)c1cccc(C(=O)Nc2cc([N+](=O)[O-])ccc2O)c1	48*	119	1	10	-3	4	-3
CCc1ccc(C2CC(=O)N3CN(c4ccccc4)CSC3=C2C#N)cc1 (stereo not drawn)	64*	85	2	14	0	9	21
Cc1sc(NC(=O)c2cc(-c3ccc(Cl)cc3)nc3ccccc23)c(C(N)=O)c1C	33*	?	1	6	-6	0	6
O=C(N/N=C/c1ccc2c(c1)OCO2)c1sc2cccc(Cl)c2c1Cl	30*	112	0	8	-10	-4	7
COc1ccc(COc2cc(-c3cccc(OC)c3)nc3ccc(NC(=O)c4ccc(C)cc4)cc23)cc1	40*	95	2	16	-1	-12	20
O=C(NNC(=O)c1ccccc1-c1ccccc1C(=O)O)c1ccccc1	0	103	0	0	-4	-2	.
Cc1cc(-c2cc(-c3ccc(Cl)cc3)nc(N)c2C#N)co1	84*	98	0	14	-4	11	41
N#Cc1sc2nc(-c3ccccc3)cc(-c3ccco3)c2c1N	32*	105	1	34	3	9	8
Cn1cnnc1SCc1ccc(-c2ccc(Br)cc2)o1	41*	104	0	6	-1	3	13

Screens as filed in PubChem BioAssay.
